Measured values reported in paper PMC4336329 (PLoS ONE, 2015).
The campaign covered roughly 310,000 compounds. About 14,000 (4.5%) showed an effect of 50% or more. Effects have a minus sign here. The sample holds strong results, similar compounds and a random draw of the others, so the mix is not that of the screen.

target: human ether-à-go-go-related gene (hERG) potassium channel (human, UniProt Q12809); experiment: primary screen, population patch clamp on CHO cells stably expressing hERG; higher = less effect of the substance
Sequence (Q12809 whole entry, looked up): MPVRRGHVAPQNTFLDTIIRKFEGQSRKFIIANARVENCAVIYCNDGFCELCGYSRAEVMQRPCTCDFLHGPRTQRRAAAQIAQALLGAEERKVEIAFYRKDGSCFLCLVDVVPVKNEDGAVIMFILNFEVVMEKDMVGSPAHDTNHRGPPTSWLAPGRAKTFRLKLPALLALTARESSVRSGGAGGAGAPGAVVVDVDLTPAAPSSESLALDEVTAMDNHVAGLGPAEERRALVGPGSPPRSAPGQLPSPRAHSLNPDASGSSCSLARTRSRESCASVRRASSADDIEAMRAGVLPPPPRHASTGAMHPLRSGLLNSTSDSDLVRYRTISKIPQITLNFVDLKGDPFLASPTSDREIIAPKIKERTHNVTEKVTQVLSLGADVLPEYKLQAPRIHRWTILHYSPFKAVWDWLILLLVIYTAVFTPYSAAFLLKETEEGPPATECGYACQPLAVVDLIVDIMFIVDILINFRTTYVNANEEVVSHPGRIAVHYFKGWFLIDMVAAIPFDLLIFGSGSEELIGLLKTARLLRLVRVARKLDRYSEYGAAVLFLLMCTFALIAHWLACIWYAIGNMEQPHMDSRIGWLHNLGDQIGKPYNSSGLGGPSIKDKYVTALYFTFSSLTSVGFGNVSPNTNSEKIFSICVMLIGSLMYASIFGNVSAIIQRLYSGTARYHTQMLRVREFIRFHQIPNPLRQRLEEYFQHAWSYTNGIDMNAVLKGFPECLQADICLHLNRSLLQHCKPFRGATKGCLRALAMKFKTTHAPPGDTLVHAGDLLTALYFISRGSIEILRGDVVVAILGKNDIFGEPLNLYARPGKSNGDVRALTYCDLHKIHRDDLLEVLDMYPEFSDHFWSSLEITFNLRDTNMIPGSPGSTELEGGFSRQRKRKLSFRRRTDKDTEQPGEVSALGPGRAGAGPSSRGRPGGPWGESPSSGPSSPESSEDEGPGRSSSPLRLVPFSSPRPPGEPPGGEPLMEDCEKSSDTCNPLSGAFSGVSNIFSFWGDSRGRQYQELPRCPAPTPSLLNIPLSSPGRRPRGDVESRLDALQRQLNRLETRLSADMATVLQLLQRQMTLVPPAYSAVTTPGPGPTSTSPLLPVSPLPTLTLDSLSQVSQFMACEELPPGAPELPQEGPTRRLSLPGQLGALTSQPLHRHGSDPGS
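Further: peak tail current of the secondary pulse compared with the same well before compound.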

| SMILES | hERG current change (%, negative = inhibition) at 10uM [%] |
| --- | --- |
| O=C(Nc1cccc(Br)c1)c1cc(=O)c2ccccc2o1 | 19.4 |
| Cc1ccc(OCCn2c(=O)sc3ccccc32)cc1 | 4.98 |
| CC(=O)OCc1cc2cccc(C)c2[nH]c1=O | -9.76 |
| CCC(=NCCN1CCOCC1)c1c(O)n(C2CCCCC2)c(=O)[nH]c1=O | -6.76 |
| CSc1nc(-c2ccccc2)nn1S(=O)(=O)c1ccccc1 | 7 |
| O=C(NC1C2CC3CC(C2)CC1C3)c1ccc2c(c1)OCO2 (stereo not shown) | -5.92 |
| CN(CC1CCCN(CCc2ccc(Cl)cc2)C1)C(=O)c1ccco1 (stereo not shown) | -25.5 |
| Cc1ccc2oc(=O)cc(CN3CCOCC3)c2c1 | -8.53 |
| COCCNC(=O)c1cc(-c2ccccc2)n(CC2CC(c3ccc(OC)cc3)=NO2)n1 (stereo not shown) | -10.7 |
| COc1cccc(CN2CCN(Cc3ccon3)CC2CCO)c1 (stereo not shown) | 0.227 |
| CN(CC(=O)Nc1ccc(OC(F)(F)F)cc1)C1CCCCC1.Cl | -61.6 |
| CCN1CCCC1Cn1cnc2c([nH]c3cc(OC)ccc32)c1=O (stereo not shown) | -63.8 |
| Oc1ccccc1N1CCN(C(c2ccccc2)c2ccccc2)CC1 | 12.6 |
| CCc1ccccc1OC[C@@H](O)CN[C@H]1CCCc2ccccc21.O=C(O)C(=O)O | -24.7 |
| COc1ccc(-n2nc([N+](=O)[O-])c(=NC3CCN(Cc4ccccc4)CC3)n2O)cc1 | -39.8 |
| O=C(NCCNC(=O)c1ccc([N+](=O)[O-])cc1)c1ccncc1 | 12 |
| O=C(N/N=C/c1ccc[nH]1)c1ccc(O)cc1 | 19.6 |
| CC(C)N1CCN(Cc2cccc3nonc23)CC1CCO (stereo not shown) | 1.05 |
| CC(=O)OCCN(CCCn1c(-c2ccncc2)nc2ccccc21)c1nc(CN2CCCCC2)cs1 | -58.5 |
| O=C(c1ccc(Br)o1)N1CCN(CCOc2ccccc2)CC1 | -54.1 |
| COc1cccc(NC(=O)c2cc([N+](=O)[O-])ccc2NC(=O)CNCC2CCCO2)c1 (stereo not shown) | -16.4 |
| COc1cccc(CNC(=O)CSc2nc3c(oc4ccccc43)c(=O)n2CC2CCCO2)c1 (stereo not shown) | -36.4 |

| SMILES | hERG current change (%, negative = inhibition) at 10uM [%] |
| --- | --- |
| Cc1nc2n(n1)C(c1ccccc1)C1=C(CC(c3ccco3)CC1=O)N2 (stereo not shown) | 11.4 |
| CC(=O)c1ccc(OCC(=O)NCC2(N3CCCCC3)CCCCC2)cc1 | 4.71 |
| O=C(Cc1ccccc1)N/N=C/c1ccc(OCC(=O)Nc2ccccc2)cc1 | -14.2 |
| N#Cc1ccccc1OCC(=O)NCC1(N2CCCCC2)CCCCC1 | -29.4 |
| Cl.c1ccc2c3c([nH]c2c1)C1(CCCCC1)NCC3 | 2.11 |
| CCN(CCCNC(=O)C1CCN(C(=O)c2cc3sccc3n2C)CC1)Cc1ccccc1 | -38.4 |
| CCOc1ccc(C(=O)NCCC(=O)NCCCC(=O)O)cc1 | 6.08 |
| O=C(CCCOc1ccc(Cl)cc1)NCCc1ccccc1 | 5.77 |
| CC12CCC(=O)N1C(C(=O)Nc1cccc(S(=O)(=O)N3CCCCC3)c1)CS2 (stereo not shown) | -43.9 |
| COc1ccc(C2(O)CCN(Cc3nnnn3Cc3ccc(C)cc3)CC2)cc1 | -21.4 |
| C#Cc1cccc(-n2nnc(C(C)=O)c2C)c1 | 15.5 |
| COc1ccc(C(=O)/C(=C\c2ccco2)N2C=CC=CC2=C(C#N)C#N)cc1 | -72 |
| Cl.O=C(CN1CCCCC1)c1ccc2c(c1)OCO2 | -4.7 |
| CC12CCC(=O)N1C(C(=O)NCc1ccc(Cl)cc1Cl)CS2 (stereo not shown) | -0.564 |
| COc1cc(OC)cc(C(=O)Nc2ccc3nc4n(c(=O)c3c2)CCCC4)c1 | 11.2 |
| O=C(CN1CCCCC1)N1N=C(c2cccs2)CC1c1cccs1 (stereo not shown) | -58.7 |
| O=C(NC1CCN(Cc2ccccc2)CC1)c1c(Cl)cccc1Cl | -10.7 |
| O=C(/C=C/c1cccc(F)c1)N1CCN(c2ccccn2)CC1 | -118 |
| Cc1ccc(-n2c(O)c(C=NCc3ccccn3)c3ccccc3c2=O)cc1C | -11.5 |
| COC(=O)c1ccccc1NC(=O)c1ccccc1OC | -23.1 |
| Cc1ccccc1NC(=O)CSc1ccncc1 | -1.94 |
